Bioassay records: PubChem BioAssay, National Center for Advancing Translational Sciences (NCATS)
This is a sample that favours compounds with a hit; in the whole collection about 9.3% have one here.
ELG1 repair inh: blocks ELG1-dependent DNA repair in HEK293T cells. Potency, µM (titrated, usually from 46.1 µM), without a hit: at the highest dose activity change, negative = inhibition, hits mostly inhibitors. HEK293T ELG1-luciferase reporter, luminescence, 16 h; DNA damage induced by 5-fluorouridine. 2.3% of 330,000 active. AID 504467; note: % is set by controls: 0 for no effect and ±100 for the full control effect; nearly all actives have a fitted effect of over 55% in size
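Cells (2,000 per well) received 5-fluorouridine plus test compound or DMSO and were incubated 16 hr at 37 °C, 5% CO2. Luciferase activity was read by luminescence 30 min after ONE-Glo addition; signal suppression marked inhibition of damage-induced ELG1 function.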
FLuc counter: inhibits or activates purified firefly luciferase, miR-21 counter-screen; P08659; purified FLuc, Km substrates, luminescence inhibition; Potency, µM (titrated, usually from 57.5 µM), for the others: at the highest dose activity change, negative = inhibition, usual class: inhibitors; 6.9% of 360,000 active; AID 588342;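 note: plate controls were vehicle for no effect and reference inhibitor for full effect; nearly all actives have a fitted effect of over 55% in size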
Target sequence (P08659 whole entry, looked up): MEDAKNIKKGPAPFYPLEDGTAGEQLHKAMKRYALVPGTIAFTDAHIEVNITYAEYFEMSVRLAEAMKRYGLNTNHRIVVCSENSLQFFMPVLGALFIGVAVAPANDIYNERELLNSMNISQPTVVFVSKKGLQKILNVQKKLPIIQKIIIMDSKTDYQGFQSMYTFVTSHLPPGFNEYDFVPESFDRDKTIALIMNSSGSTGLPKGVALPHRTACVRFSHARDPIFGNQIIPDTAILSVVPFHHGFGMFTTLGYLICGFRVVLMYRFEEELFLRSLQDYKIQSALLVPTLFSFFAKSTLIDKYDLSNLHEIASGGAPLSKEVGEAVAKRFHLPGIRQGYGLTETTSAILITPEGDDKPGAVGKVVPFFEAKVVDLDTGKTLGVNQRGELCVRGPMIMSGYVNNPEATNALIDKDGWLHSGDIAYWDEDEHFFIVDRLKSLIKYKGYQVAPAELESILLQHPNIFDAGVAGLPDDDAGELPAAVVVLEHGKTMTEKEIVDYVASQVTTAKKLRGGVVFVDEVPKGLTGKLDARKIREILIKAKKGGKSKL
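Purified P. pyralis luciferase (10nM final) with 10uM D-luciferin and 10uM ATP (Km levels) in 50mM Tris acetate pH 7.5, 10mM Mg acetate, 0.01% Tween-20, 0.05% BSA; qHTS 6-point titration, ~60 µM downward; luminescence read.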
SMN2 splice enh: increases expression of the SMN2 splice variant; HEK293 SMN2-luciferase splicing reporter, luminescence, 30-36 h; Potency, µM (highest dose often 46.1 µM), without a hit: at the top dose activity change, positive = activation, actives largely listed as activators; 2.8% of 210,000 active; AID 1458; note: % of control where 0% means no effect; nearly all actives have a fitted effect of over 55% in size
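HEK293 cells carry an SMN2 minigene-luciferase reporter in which exon 7 inclusion puts luciferase in frame. Cells were seeded at 2000 cells/well, attached for 10-12 hours, then exposed to compounds for 30-36 hours at 37C before ONE-Glo luminescence.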
Rab9 prom act: Rab9 promoter activation; Huh7 Rab9 promoter-luciferase reporter, luminescence, 24 h; Potency, µM (titrated, usually from 9.22 µM), inactives show top-dose activation, negative = inhibition, usual class: activators; 2.8% of 320,000 active; AID 485297; note: % of control where 0% means no effect; nearly all actives have a fitted effect of over 60% in size
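Huh7 cells stably carrying Rab9 promoter–luciferase reporter, plated 1500 cells/well, compound added after 2 h and incubated 24 h at 37 °C; luciferase luminescence then read after 10 min with detection reagent.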
NPC1 prom act: activates the NPC1 promoter. Huh7 NPC1 promoter luciferase reporter, 24 h. Potency, µM (series often up to 9.22 µM), inactives show at the top dose activation, hits mostly activators. 2.4% of 320,000 active. AID 485313; note: % of control where 0% means no effect; nearly all actives have a fitted effect of over 60% in size
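Stably transfected Huh7 (NPC1 promoter→luciferase), 1500 cells/well in Opti-MEM + 10% FBS, 2 h settle, then compound 24 h at 37 °C. Luminescence after 10 min with Amplite reagent.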
ELG1 genotox: genotoxicity induction in ELG1-luciferase HEK293T cells | 1.3% of 330,000 active | HEK293T ELG1-luciferase reporter, luminescence, 16 h | Potency, µM (top dose mostly 46 µM), for the others: top-dose activity change, positive = activation, actives largely listed as activators; note: % of control where 0% means no effect; nearly all actives have a fitted effect of over 60% in size
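Cells (2,000/well) expressing the ELG1-luciferase fusion are dosed by pin tool and kept 16 hr at 37 °C, 5% CO2. Signal comes from ONE-Glo luciferase reagent after 30 min at room temperature.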
Numbers without * were called inactive; [ ] = another dose, or the depositor's remark. Calls come from the whole dose curve; as a rule, active = well fitted curve in the direction sought with a large enough effect; inconclusive = small, poorly fitted or top-dose-only effect, or another doubt; inactive = no such curve, though single readings can be large; an effect the other way counts as inactive or inconclusive. Potency is the fitted concentration of half-maximal effect.

`CC(=O)Nc1ccc(NC(=O)/C(Cl)=C/c2ccccc2)cc1` gave ELG1 repair inh inconclusive, FLuc counter 11µM*, SMN2 splice enh -6%, Rab9 prom act inconclusive, NPC1 prom act 23% and ELG1 genotox -1%.
CN(C)C(/C=C/Nc1cccc([N+](=O)[O-])c1)=C(C#N)C#N was read as ELG1 repair inh -7%, FLuc counter -2%, SMN2 splice enh 5%, Rab9 prom act 12%, NPC1 prom act 2% and ELG1 genotox 2%.
For CCc1ccc(CN2CCC(Oc3ccc(C(=O)NCc4ccccn4)cc3)CC2)o1 the results were ELG1 repair inh 0%, FLuc counter -1%, Rab9 prom act 4%, NPC1 prom act 1% and ELG1 genotox -2%.
For O=C(Nc1ccc2c(c1)OCO2)C1CC(c2ccccc2Cl)=NO1 (configuration not stated) the results were ELG1 repair inh 19%, FLuc counter 2%[2.3 µM], SMN2 splice enh 15%, Rab9 prom act 2.5µM*, NPC1 prom act inconclusive and ELG1 genotox inconclusive.
O=C(Nc1ccc2c(c1)OCCO2)c1ccc(NC(=O)C2CCCO2)cc1 (configuration not stated) was read as ELG1 repair inh 25%, FLuc counter 12µM*, SMN2 splice enh -5%, Rab9 prom act 22%, NPC1 prom act 14% and ELG1 genotox 5%.
For Cc1ccc(/C=C2\SC(=S)N(CC3CCCO3)C2=O)o1 (configuration not stated) the results were ELG1 repair inh -1%, FLuc counter 21µM*, Rab9 prom act inconclusive, NPC1 prom act 17% and ELG1 genotox 4%.
For CCCCn1c(O)c(/C=C/C=C/C=Nc2ccccc2)sc1=S the results were ELG1 repair inh 6%, FLuc counter 11µM*, SMN2 splice enh -57%, Rab9 prom act 1%, NPC1 prom act -13% and ELG1 genotox 5%.
Nc1cc2nc3ccccc3oc-2cc1=O was read as ELG1 repair inh inconclusive, FLuc counter inconclusive, Rab9 prom act inconclusive, NPC1 prom act 24% and ELG1 genotox 0%.
Screening CCOC(=O)c1c(C)[nH]c(C(=O)COC(=O)c2ccco2)c1C returned ELG1 repair inh inconclusive and ELG1 genotox 12%.
Screening COc1ccccc1C1=NOC(Cn2c(NCCOCCO)nc3c2c(=O)n(C)c(=O)n3C)C1 (configuration not stated) returned ELG1 repair inh inconclusive, FLuc counter -3%, Rab9 prom act -2%, NPC1 prom act 3% and ELG1 genotox -5%.
O=C(Nc1ccc(F)c(Cl)c1)c1cc(-c2ccco2)on1 was read as ELG1 repair inh 0%, FLuc counter inconclusive, Rab9 prom act 2%, NPC1 prom act -3% and ELG1 genotox 5%.
`O=C1N[C@@H](Cc2ccccc2)COC(=O)[C@H](Cc2ccc(F)cc2)C/C=C\C[C@@H]1CC(=O)N(CCO)Cc1ccccc1` gave ELG1 repair inh 21µM* and ELG1 genotox -4%.
COc1ccc(Cc2ccc3[nH]c(=O)cc(C)c3c2)cc1S(=O)(=O)O was read as SMN2 splice enh 0%[9.22 µM].
Screening CCc1ccc2oc(C(=O)N3CCN(c4ccccc4OC)CC3)cc(=O)c2c1 returned ELG1 repair inh inconclusive, FLuc counter inconclusive, Rab9 prom act -7%, NPC1 prom act -31% and ELG1 genotox 0%.
For Cc1cnc(NC(=O)CCCc2nc3ccccc3s2)s1 the results were ELG1 repair inh inconclusive, FLuc counter inconclusive, SMN2 splice enh inconclusive, Rab9 prom act -26%, NPC1 prom act -15% and ELG1 genotox -5%.
For CCCCCC(=O)Nc1ccc2oc(-c3cncc(Br)c3)nc2c1 the results were ELG1 repair inh inconclusive, FLuc counter 7%, SMN2 splice enh 11µM*, Rab9 prom act 1.6µM*, NPC1 prom act 0.71µM* and ELG1 genotox inconclusive.
For COc1ccc(-c2nn(-c3ccccc3)cc2/C=C(\C#N)S(=O)(=O)c2ccccc2)cc1OC the results were ELG1 repair inh -23%, FLuc counter -2%, SMN2 splice enh 2%, Rab9 prom act 1%, NPC1 prom act 3% and ELG1 genotox 2%.
`COC(=O)c1ccc(-c2ncc(-c3cccc4ccccc34)o2)cc1` gave ELG1 repair inh inconclusive, FLuc counter inconclusive, SMN2 splice enh 11µM*, Rab9 prom act 1.8µM*, NPC1 prom act inconclusive and ELG1 genotox 4%.
For Cn1cnnc1SCC(=O)Nc1ccc2c(c1)CCC2 the results were ELG1 repair inh inconclusive, FLuc counter -8%, SMN2 splice enh 3%, Rab9 prom act 5%, NPC1 prom act 14% and ELG1 genotox 10%.
COc1ccc(-c2nc(C)c(CCNC(=O)c3cccs3)s2)cc1 was read as FLuc counter 27µM*.
C=C(C)C(=O)N1CC2(CC(c3cccc(NC(=O)CCCCC)c3)=NO2)C[C@H]1C(N)=O (some centres not stated) was read as ELG1 repair inh 3%, FLuc counter -4%, Rab9 prom act -7%, NPC1 prom act -5% and ELG1 genotox 0%.
COc1ccc(C2=NN3C(C2)c2ccccc2OC32C(=O)N(C)c3ccccc32)cc1 (configuration not stated) was read as ELG1 repair inh inconclusive, FLuc counter 11µM*, SMN2 splice enh 4%, Rab9 prom act 4%, NPC1 prom act 3% and ELG1 genotox 15µM*.
N#C/C(=C\c1cn[nH]c1-c1ccc(Cl)cc1)C(=O)NC1CC1 was read as ELG1 repair inh inconclusive, FLuc counter -2%, SMN2 splice enh -10%, Rab9 prom act -3%, NPC1 prom act 11% and ELG1 genotox -1%.
O=C(OCC(=O)N1CCOCC1)c1ccccc1Cc1ccccc1 was read as ELG1 repair inh inconclusive, FLuc counter 9.5µM*, SMN2 splice enh 11µM*, Rab9 prom act 3.2µM*, NPC1 prom act 1.6µM* and ELG1 genotox 13µM*.
Screening CCN(CC)c1ccc(N=C2C(=O)Nc3ccccc32)cc1 returned ELG1 repair inh 16µM*, FLuc counter 6.7µM*, Rab9 prom act 6%, NPC1 prom act 1% and ELG1 genotox -9%.
ON(Cc1c(F)cccc1Cl)Cc1c(F)cccc1Cl was read as ELG1 repair inh -3%, FLuc counter 1%, Rab9 prom act -1%, NPC1 prom act -2% and ELG1 genotox 0%.
O=C(Nc1cccc(F)c1)N1CCC(c2ccccc2)CC1 was read as ELG1 repair inh inconclusive, FLuc counter inconclusive, Rab9 prom act 29%, NPC1 prom act inconclusive and ELG1 genotox inconclusive.
For COc1cccc(NC(=O)Nc2cccc(C)n2)c1 the results were ELG1 repair inh inconclusive, FLuc counter 5.4µM*, Rab9 prom act inconclusive, NPC1 prom act 2.2µM* and ELG1 genotox 11%.
